Results reported in PubChem BioAssay AID1159580 (chemical genetic matrix, 2015).
Where “and” joins values, the source holds several entries; their conditions need not be identical. Equal entries are not always repeated. Screen size: about 5,500 compounds; about 2,000 (36%) were called active. Not shown: some 18% with an inconclusive outcome. No stated cut-off is given here; in the data, active means normalized growth mostly below about 0.91 (no sharp cut-off); inconclusive means no clear call, values can overlap the other calls; inactive means mostly above about 0.92. The list shows a part of the results.

Assay: chemical genetic growth profiling, strain panel (AID 1159580);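 further: tested at 20 µM; growth read once vehicle control cultures reached saturation at 30 °C; 1 = growth at the plate median or of vehicle wells; lower values mean less growth of the strain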
Conditions: S. cerevisiae deletion strains, growth OD

Measured: normalized growth

Nc1ccc(S(=O)(=O)NC(=O)c2ccccc2)cc1
inactive: locus YAL013W, strain DEP1, hits give low values 1.01 | locus YAL021C, strain ccr4, hits give low values 0.985 | locus YAL026C, strain drs2, hits give low values 1 | locus YAL030W, strain snc1, hits give low values 1.01 | locus YBL061C, strain skt5, hits give low values 0.99 | locus YBR009C, strain hhf1, hits give low values 0.959 | locus YBR021W, strain FUR4, hits give low values 1.04 | locus YBR023C, strain chs3, hits give low values 0.995 | locus YBR171W, strain sec66, hits give low values 0.992 | locus YBR229C, strain ROT2, hits give low values 1.01 | locus YBR231C, strain swc5, hits give low values 0.992 | locus YBR279W, strain paf1, hits give low values 0.985 | locus YCL011C, strain gbp2, hits give low values 1 | locus YCL016C, strain dcc1, hits give low values 1.01 | locus YCL029C, strain bik1, hits give low values 1.02 | locus YCL061C, strain MRC1, hits give low values 0.979 | locus YCL069W, strain vba3, hits give low values 0.968 | locus YCR088W, strain abp1, hits give low values 0.978 | locus YDL005C, strain med2, hits give low values 0.992 | locus YDL035C, strain GPR1, hits give low values 1.01 | locus YDL040C, strain nat1, hits give low values 0.998 | locus YDL074C, strain BRE1, hits give low values 1.01 | locus YDL101C, strain DUN1, hits give low values 1.01 | locus YDL134C, strain PPH21, hits give low values 1.02 | locus YDL185W, strain tfp1, hits give low values 0.999 | locus YDL192W, strain arf1, hits give low values 1.02 | locus YDR001C, strain nth1, hits give low values 0.975 | locus YDR069C, strain doa4, hits give low values 0.973 | locus YDR101C, strain arx1, hits give low values 1.02 | locus YDR137W, strain rgp1, hits give low values 0.959 | locus YDR159W, strain sac3, hits give low values 0.948 | locus YDR162C, strain NBP2, hits give low values 1 | locus YDR195W, strain ref2 0.957 | locus YDR297W, strain sur2, hits give low values 0.997 | locus YDR318W, strain mcm21, hits give low values 1.03 | locus YDR334W, strain swr1, hits give low values 0.934 | locus YDR335W, strain msn5, hits give low values 0.985 | locus YDR388W, hits give low values 1.02 | locus YDR392W, strain spt3, hits give low values 1.01 | locus YDR502C, strain sam2, hits give low values 1.03 | locus YEL003W, strain gim4, hits give low values 0.99 | locus YEL037C, strain rad23, hits give low values 0.988 | locus YEL061C, strain CIN8 (second series), hits give low values 0.993 | locus YEL061C, strain CIN8, hits give low values 1.01 | locus YER015W, strain faa2, hits give low values 0.998 | locus YER016W, strain bim1, hits give low values 0.974 | locus YER110C, hits give low values 1.03 | locus YER111C, strain swi4, hits give low values 1.01 | locus YER155C, strain BEM2 (second series), hits give low values 1.02 | locus YER155C, strain BEM2, hits give low values 1.01 | locus YER167W, strain BCK2, hits give low values 1 | locus YFR010W, strain ubp6, hits give low values 0.951 | locus YGL078C, strain dbp3, hits give low values 1.02 | locus YGL086W, strain mad1, hits give low values 1.01 | locus YGL167C, strain pmr1, hits give low values 0.964 | locus YGL173C, strain kem1, hits give low values 0.986 | locus YGL227W, strain vid30, hits give low values 0.967 | locus YGL240W, strain doc1, hits give low values 0.998 | locus YGL248W, strain PDE1, hits give low values 1 | locus YGL253W, strain hxk2, hits give low values 0.989 | locus YGR135W, strain pre9, hits give low values 1.02 | locus YGR252W, strain gcn5, hits give low values 0.997 | locus YHR013C, strain ard1, hits give low values 0.98 | locus YHR027C, strain rpn1, hits give low values 0.993 | locus YHR030C, strain SLT2, hits give low values 1.01 and 0.995 | locus YHR079C, strain IRE1 (second series), hits give low values 1.01 | locus YHR079C, strain IRE1, hits give low values 0.98 | locus YHR094C, strain hxt1, hits give low values 1.01 | locus YHR129C, strain ARP1, hits give low values 0.996 | locus YHR142W, strain chs7, hits give low values 0.997 | locus YHR200W, strain rpn10, hits give low values 1.02 | locus YIL066C, strain RNR3, hits give low values 1.01 | locus YIL073C, strain SPO22, hits give low values 1.06 | locus YIL125W, strain kgd1, hits give low values 1.01 | locus YIR030C, strain dcg1, hits give low values 1.02 | locus YJL092W, strain hpr5, hits give low values 0.993 | locus YJL095W, strain BCK1 (second series), hits give low values 0.996 | locus YJL095W, strain BCK1, hits give low values 0.994 and 0.999 | locus YJL115W, strain asf1, hits give low values 0.999 | locus YJL129C, strain trk1, hits give low values 0.983 | locus YJL134W, strain LCB3, hits give low values 1.01 | locus YJL154C, strain vps35, hits give low values 0.99 | locus YJL164C, strain tpk1, hits give low values 0.979 | locus YJL166W, strain qcr8, hits give low values 0.983 | locus YJL168C, strain set2, hits give low values 1.01 | locus YJL187C, strain SWE1 (second series), hits give low values 1.01 | locus YJL187C, strain SWE1, hits give low values 0.992 | locus YJR043C, strain POL32, hits give low values 1.01
